± gives the standard deviation of the averaged measurements. The full ranking holds about 33,000 sequences; the median of “E-score (rank enrichment, -0.5 to 0.5)” is about -0.0043, and the highest 2% start at about 0.24. The sample as a whole holds a higher share of the highest values than the screen did.
The sequences below were run on 2Sp-muMax20 (muMax20 with two 2,6-bis(methyl)pyridine Cys staples) (assay: PBM 8-mer E-score (E-score (rank enrichment, -0.5 to 0.5)); higher = stronger preferential binding).
Experimental: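 Protein binding microarray (universal PBM chip covering all 10-mers in fixed probe flanks) with chemically synthesized human Max(13-93) bHLH-LZ analogs (not full-length Max) bearing noncanonical residues (hArg, Tha, Aib, Nle at 65) and aromatic Cys staples. Read-out per 8-mer (and its reverse complement): E-score (rank-based enrichment, -0.5 to 0.5) and Z-score of median probe intensity.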

| Sequence | PBM 8-mer E-score |
| --- | --- |
| GTGCGTAA | 0.0529 ± 0.0043 |
| CTCATGTC | -0.0319 ± 0.027 |
| CATATATA | 0.277 ± 0.012 |
| AATATATC | 0.239 ± 0.051 |
| ACGCATGA | 0.136 ± 0.0059 |
| ATTAATAA | 0.224 ± 0.12 |
| CAAGCTGA | 0.0436 ± 0.058 |
| GATGAATA | 0.201 ± 0.093 |
| CTTTAAAC | 0.0827 ± 0.097 |
| CAGTCTCA | -0.0913 ± 0.013 |
| CAACGTGG | 0.0662 ± 0.077 |
| CACTAGTA | 0.107 ± 0.1 |
| CTATATAA | 0.157 ± 0.081 |
| ACACGTAC | -0.0036 ± 0.092 |
| GGGATCGA | 0.0419 ± 0.04 |
| ACGCGAAT | 0.0678 ± 0.068 |
| CTATTAAA | 0.141 ± 0.053 |
| TCTATACA | 0.111 ± 0.0021 |
| AACAATAC | 0.263 ± 0.0036 |
| AGCGTGTA | 0.1194 ± 0.0008 |
| CTTCGAAC | -0.115 ± 0.0046 |
| GGCTTACC | -0.108 ± 0.026 |
| CCCATAGA | 0.11 ± 0.015 |
| CTACAGCA | 0.0474 ± 0.16 |
| CTATATTA | 0.168 ± 0.018 |

| Sequence | PBM 8-mer E-score |
| --- | --- |
| CTAACCAA | -0.0414 ± 0.074 |
| AAACGCGT | -0.0801 ± 0.023 |
| ATGATAGA | 0.079 ± 0.01 |
| CATTAAGA | 0.237 ± 0.056 |
| ATTTTCAC | 0.0326 ± 0.0074 |
| AGCGTGTG | 0.146 ± 0.035 |
| TTAACTAA | 0.248 ± 0.0099 |
| AAGCTGAT | 0.294 ± 0.012 |
| ACTTCACA | 0.00636 ± 0.061 |
| CTAGGGGA | 0.0989 ± 0.024 |
| TCATTTCA | 0.171 ± 0.068 |
| CCTAATTA | 0.0904 ± 0.21 |
| ACTCCTAG | -0.146 ± 0.087 |
| ATAGGGGA | 0.138 ± 0.033 |
| CTATTCAG | 0.00673 ± 0.056 |
| CCCCCATA | 0.0149 ± 0.042 |
| AGTATAAT | 0.307 ± 0.047 |
| CACGCGAG | 0.26 ± 0.025 |
| AGACAATC | 0.0678 ± 0.067 |
| AATCAACA | 0.262 ± 0.024 |
| AATAATCA | 0.0327 ± 0.025 |
| CCGATCGC | 0.00661 ± 0.018 |
| CAATAAAA | 0.294 ± 0.052 |
| GAAAGTAA | 0.0437 ± 0.0096 |
| GCACCTAC | -0.194 ± 0.0063 |

| Sequence | PBM 8-mer E-score |
| --- | --- |
| ATGGGGGA | -0.0138 ± 0.082 |
| ATATCAAT | 0.172 ± 0.089 |
| ATATCTCC | 0.197 ± 0.016 |
| ATTATAAC | 0.247 ± 0.041 |
| GACTCAGC | -0.176 ± 0.036 |
| GTGTTAAC | -0.0129 ± 0.032 |
| ACATCATC | 0.047 ± 0.02 |
| AAATCGTG | 0.0374 ± 0.006 |
| GCCAGAAA | 0.0632 ± 0.035 |
| ATACAGTG | 0.248 ± 0.065 |
| GCGCGCAA | 0.184 ± 0.057 |
| AAACAGAA | 0.168 ± 0.015 |
| TAAATAAA | 0.129 ± 0.012 |
| AAGCATGG | 0.221 ± 0.0031 |
| CATGATTC | 0.0562 ± 0.0054 |
| ACATTCAG | 0.0112 ± 0.042 |
| AGTAATAC | -0.0935 ± 0.039 |
| ACAGCCAC | -0.0111 ± 0.073 |
| ACATAAGT | 0.132 ± 0.017 |
| ATGGTCAG | 0.122 ± 0.043 |
| CGCATGCC | 0.189 ± 0.053 |
| CGTAATTA | 0.133 ± 0.0041 |
| AATTAGTA | 0.268 ± 0.0095 |
| CTTCTTTC | -0.118 ± 0.046 |
| CTAGAATA | 0.108 ± 0.076 |

| Sequence | PBM 8-mer E-score |
| --- | --- |
| GATAATCA | 0.291 ± 0.0043 |
| GCTTTTCA | 0.0545 ± 0.063 |
| ATTCGTCA | 0.0337 ± 0.012 |
| ATATATGA | 0.293 ± 0.049 |
| AGTATAAC | 0.0726 ± 0.034 |
| CATGTTGC | 0.1 ± 0.094 |
| ATAATTAG | 0.289 ± 0.006 |
| CCACGCGA | 0.112 ± 0.0062 |
| AATAGATT | 0.117 ± 0.049 |
| CGCTGGAG | -0.172 ± 0.023 |
| AAATATAG | 0.148 ± 0.036 |
| CATAGTAA | 0.159 ± 0.099 |
| CGCTCCCC | -0.1001 ± 0.00055 |
| TAAATGCA | 0.238 ± 0.1 |
| CTGGGGAA | -0.125 ± 0.026 |
| ACGTATAT | 0.145 ± 0.039 |
| CCCCTTTA | 0.1759 ± 0.0016 |
| AACTATTG | 0.24 ± 0.051 |
| CATAGTGA | 0.0514 ± 0.05 |
| ACCCCAGA | 0.102 ± 0.066 |
| CTGTAATA | 0.134 ± 0.074 |
| ATGCGTAC | 0.00487 ± 0.0049 |
| CGTGATCA | 0.245 ± 0.036 |
| AATCTATA | 0.147 ± 0.091 |
| CCACGTGG | 0.455 ± 0.021 |

| Sequence | PBM 8-mer E-score |
| --- | --- |
| AGATGTGA | 0.199 ± 0.019 |
| TGTCTGAA | 0.0107 ± 0.0037 |
| AATGTGGG | 0.246 ± 0.00061 |
| AACAATTG | 0.0804 ± 0.12 |
| CCACGCGG | 0.448 ± 0.016 |
| ATCATTAA | 0.0844 ± 0.0038 |
| AGACTGTC | -0.179 ± 0.036 |
| AACGTGCG | 0.129 ± 0.11 |
| CATGGGTA | 0.072 ± 0.066 |
| CTCGATCA | 0.0252 ± 0.013 |
| AATGTTAC | 0.0165 ± 0.1 |
| ACACAGAA | 0.0709 ± 0.022 |
| ATATAATA | 0.244 ± 0.015 |
| ATCGAAGC | -0.0587 ± 0.14 |
| ATAATAAT | 0.14 ± 0.084 |
| AACATGCA | 0.205 ± 0.17 |
| AAAATGAA | 0.135 ± 0.0098 |
| GCTAGTCA | 0.103 ± 0.052 |
| GTAAGTTA | 0.0283 ± 0.0067 |
| ATATCAGG | 0.239 ± 0.032 |
| ATGGCTGG | -0.00368 ± 0.018 |
| GCCAGAGC | -0.206 ± 0.099 |
| AACTACAC | 0.257 ± 0.011 |
| GAAAGTCA | -0.0504 ± 0.065 |
| ATACCATG | 0.102 ± 0.057 |

| Sequence | PBM 8-mer E-score |
| --- | --- |
| CAGCGGCC | -0.156 ± 0.048 |
| ACCTCACG | -0.0339 ± 0.093 |
| ATATAACG | 0.302 ± 0.039 |
| CTCGTCTC | -0.0179 ± 0.03 |
| CGTTTATC | -0.0397 ± 0.011 |
| AGAAGGTC | 0.126 ± 0.039 |
| CGTGTGTA | 0.239 ± 0.011 |
| GCATCCAC | 0.0775 ± 0.049 |
| GGACGTGA | -0.181 ± 0.05 |
| GAAATTTC | 0.114 ± 0.052 |
| AATATATA | 0.186 ± 0.0061 |
| GGTATAAA | 0.134 ± 0.012 |
| ACGAGATG | -0.00212 ± 0.067 |
| AAGTTCTA | 0.0127 ± 0.022 |
| CCAATTGC | 0.108 ± 0.012 |
| CATATATG | 0.308 ± 0.036 |
| TGACCTCA | -0.183 ± 0.016 |
| ATAACGTA | 0.107 ± 0.085 |
| CATGTTAA | 0.191 ± 0.048 |
| AGGATGGC | -0.0191 ± 0.078 |
| GAAGTGTA | -0.0146 ± 0.06 |
| ACGGGTGA | -0.227 ± 0.052 |
| GGCTGGGA | -0.0185 ± 0.052 |
| AATAGTAA | 0.238 ± 0.06 |
| ATGGGCGA | 0.0316 ± 0.058 |

| Sequence | PBM 8-mer E-score |
| --- | --- |
| AGGAGGGG | 0.269 ± 0.0072 |
| GCCGCCCA | -0.111 ± 0.053 |
| CAAGCCAC | -0.143 ± 0.044 |
| GTGTGATA | 0.15 ± 0.061 |
| GACCTGCC | -0.149 ± 0.014 |
| GATGCCGA | -0.0813 ± 0.081 |
| AAAGGGCT | -0.0325 ± 0.13 |
| GTGCAGTA | 0.106 ± 0.039 |
| TATCTTGA | 0.123 ± 0.099 |
| CACCCCAC | 0.265 ± 0.007 |
| ACGTGTAA | 0.173 ± 0.072 |
| ATTGTTTA | -0.0168 ± 0.043 |
| CACATTCG | 0.00422 ± 0.036 |
| TCCCCACA | 0.235 ± 0.0063 |
| CATCTATA | 0.288 ± 0.024 |
| GATCTATA | -0.0283 ± 0.079 |
| CCATGTTA | 0.155 ± 0.054 |
| AATGCGAC | 0.0252 ± 0.028 |
| GGCAACAC | 0.0268 ± 0.038 |
| TATGTGAA | 0.308 ± 0.017 |
| CTATAGTC | 0.0602 ± 0.045 |
| AATGATAC | 0.193 ± 0.13 |

Source: the supplement of paper PMC12636033
